The values that follow come from PubChem BioAssay (NCI).

The structures appear in SMILES notation. Several values for one entry are separate records, joined by “and”; a condition that tells them apart may be missing. Equal values may be shown once. The panel holds about 83,000 compounds, 20% with a hit somewhere; the sample as a whole holds those more often.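 Compound tested at a single concentration for 48 hours in 96-well plates; a percent growth value below 10 was scored as active.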 Activity calls are given as the source filed them.

The subject of this test is MDA-MB-468 breast. The test can be described thus: NCI-60 one-dose screen, 48 h (100 = growth as untreated, 0 = no growth, -100 = all killed). The following applies: 10 µM unless noted.
For `c1ccc2sc(SSN3CC4CCC(CC4)C3)nc2c1`, the growth is 122% (inactive).

In the case of `COC(=O)c1cc([N+](=O)[O-])cc([N+](=O)[O-])c1Cl`, the growth is -7.42% (active). Consider `CC1=NN(c2ccccc2Cl)C(=O)/C1=C\c1cn(S(=O)(=O)c2ccc(C)cc2)c2ccccc12`, for which the growth is 119% (inactive).

For the compound `Cc1ccc(C(=O)c2ccc(CC(=O)N/N=C/c3ccc(O)cc3O)n2C)cc1`, the growth is 46.8% (inactive).

For `Cc1ccccc1Nc1nc(SC(C)C)nc(-c2ccccc2)c1C#N`, the growth is 74.8% (inactive). For `CCOC(=O)CNC1=C(Cl)C(=O)N(Cc2ccc(Cl)cc2)C1=O`, the growth is 105% (inactive). In the case of `O=C(CNc1nnc(-c2cccnc2SCc2ccccc2)s1)Nc1nc(Cl)cc(Cl)n1` it was 112% (inactive); in that of `CCOC(=O)c1c(Nc2ccccc2)nn2c(-c3ccc(Br)cc3)ccnc12`, 67.5% (inactive). In the case of `COC1=CC(=O)c2ccccc2C1=O` it was 32.7% (inactive). As for `COc1cc(/C=N/Nc2nc3c([nH]2)c(=O)n(C)c(=O)n3C)ccc1O`, the figure is 103% (inactive) and 122% (inactive); as for `CC(C)(C)n1cc(-c2ccnc(NCCCNS(=O)(=O)c3cccc(F)c3)c2)c(-c2cccc(O)c2)n1`, 25.9% (inactive). `Nc1ccc(C(=O)Nc2cccc(C(=O)Nc3ccc4c(O)c(N=Nc5ccc(N=Nc6ccc(S(=O)(=O)O)cc6)cc5)c(S(=O)(=O)O)cc4c3)c2)cc1`: the growth is 100% (inactive). As to `N#Cc1c(Nc2ccc(F)cc2)n[nH]c1-c1cccs1`, the growth is 98.4% (inactive).

With `Nc1ccc(SSc2ccc(N)cc2)cc1`, the growth was 101% (inactive). For `CSc1nc2sc3cc(Cl)c(Cl)cc3n2c(=N)c1C#N`, the growth was 72.6% (inactive). In the case of `Cn1cc(-c2ccc3c(Nc4cccc(NC(=O)Nc5cccc(F)c5)c4)ncnc3c2)cn1` it was 3.69% (active). Consider `CCN(CC)CCc1nc(-c2ccccc2)no1`, for which the growth was -1.63% (active) and 78.5% (inactive). As to `CCCCCCCCCCCCCCCCCC[n+]1ccc2c(C)c3c(c(C)c2c1)c1cc(O)ccc1n3CC`, the growth was -18.3% (active). Take `COC(=O)c1[nH]nc(OC)c1C1(C(C#N)c2nc3ccccc3s2)CCCc2ccccc21` (stereo not given): the growth is 98.2% (inactive). Take `NNc1nnc2nc(Nc3ccccc3)nc(Nc3ccc(S(N)(=O)=O)cc3)n12`: the growth was 126% (inactive).

Take `C=C(C)[C@@H]1CC[C@]2(C(=O)N3CCN(CC)CC3)CC[C@]3(C)[C@H](CC[C@@H]4[C@@](C)(CCC(=O)N5CCN(CC)CC5)[C@H](C(=C)C)CC[C@]43C)[C@@H]12`: the growth was 43.4% (inactive).

On to `CCCCC(O)c1ccccc1` (stereo not given), for which the growth is 98.6% (inactive).

Regarding `O=C(Nc1ccc(N=Cc2c(O)[nH]c3ccccc23)cc1)Nc1ccc(S(=O)(=O)Nc2ncccn2)cc1`, the growth was 116% (inactive). As for `CN1CCN(C(=O)c2ccc(NC(=O)c3cc4c(nn3)NCCN4Cc3cc(Cl)ccc3Cl)cc2)CC1`, the figure is 60.9% (inactive); as for `O=C(CNC1C2CC3CC(C2)CC1C3)Sc1nnc2sc3ccccc3n12` (stereo not given), 102% (inactive); as for `Cc1ccc(C(=O)Nc2ccc(CN3CCN(C)CC3)c(C(F)(F)F)c2)cc1C#Cc1cnc(N)c2ccccc12`, -61.7% (active).

In the case of `COc1ccc(/C(C)=C(\c2ccc(Cl)cc2)c2ccc(OCCN)cc2)cc1`, the growth is 67.2% (inactive). As for `C/C=C/C=C1\C[C@H]2CO[C@H](O2)C1=O`, the figure is 103% (inactive); as for `CCCN1C(=O)N(CCC)C2C1NN=c1s/c(=C3\C(=O)N(C(C)C)c4ccccc43)c(=O)n12` (stereo not given), 35.7% (inactive).

Take `O/N=C1\c2ccccc2-c2ccc(F)cc21`: the growth is 9.23% (active).

Regarding `COc1cc(C=C2C(=O)N(C)C(=O)N(C)C2=O)cc(CN2CCCCC2)c1O`, the growth is 104% (inactive). As for `O=C(Nc1cccc(C2=NCCN2)c1)c1ccc(N=Nc2ccc(C(=O)Nc3cccc(C4=NCCN4)c3)cc2)cc1`, the figure is 6.96% (active); as for `CCNC(=O)Oc1ccc(/C(=C(\C)c2ccccc2)c2ccc(OCCCN(C)C)cc2)cc1`, 86.6% (inactive). Turning to `COC(=O)/C=C/C(=O)c1cc(C)cc(C)c1O`, the growth was 110% (inactive). For the compound `CCN1CCC[C@H]1c1cc(O)c2c(c1OC)C[C@H]1C[C@H]3[C@H](N)C(=O)C(C(N)=O)=C(O)[C@@]3(O)C(=O)C1=C2O`, the growth was -18.7% (active).

With `O=C(/C=C/c1cn(-c2ccccc2)nc1-c1ccc(Cl)cc1)c1cc2ccccc2oc1=O`, the growth is 64.6% (inactive). Turning to `Cc1cc2ccccc2nc1-c1ccccc1F`, the growth is 105% (inactive). In the case of `NCCCN1CCCC1=O` it was 116% (inactive); in that of `NC(=S)N/N=C/c1ccc(OCc2ccccc2)cc1`, 47.3% (inactive). In the case of `C=CC1CN2CCC1CC2C(O)c1ccnc2ccc(OC)cc12` (stereo not given), the growth is 102% (inactive).
